Values joined by “and” are separate entries in the source; they are usually repeats but may differ in a detail not shown here. Equal entries are not always repeated. Results filed as inconclusive are left out. Some structures have more than one record in an assay (separate samples or runs), and their calls can disagree. The list shows a part of the results. Active and inactive are the calls of the source. Unless noted, the call rests on the fitted dose curve; in most records, active means well fitted curve in the direction sought with a large enough effect; inconclusive means small, poorly fitted or top-dose-only effect, or another doubt; inactive means no such curve, though single readings can be large; an effect the other way counts as inactive or inconclusive.
Key:
[1] = qHTS for Inhibitors of Plasmodium falciparum (DD2) proliferation (AID 504314); further: potency means the concentration at half of the fitted maximal effect;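 on activity, negative = inhibition: parasite DNA measured by SYBR Green fluorescence after red cell lysis; plate controls were DMSO vehicle for no effect and artemisinin wells for full effect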
Method in brief: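 SYBR Green growth assay: 72 h compound exposure of infected red cells (2.5% hematocrit, 0.3% parasitemia), then lysis and overnight dye staining, fluorescence 485/535 nm. Values scaled between DMSO and 0.29 uM artemisinin controls.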

[2] = qHTS for Inhibitors of Plasmodium falciparum (GB4) proliferation (AID 504315); further: nearly all actives have a fitted effect of over 50% in size; further: potency means the concentration at half of the fitted maximal effect;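 on activity change, negative = inhibition: 0% = DMSO vehicle and -100% = 0.29 µM artemisinin control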
Method in brief: (§1)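 Parasite growth measured as SYBR Green DNA fluorescence (ex 485, em 535 nm) after overnight lysis following 72 h culture at 37 °C, 0.3% parasitemia, 2.5% hematocrit. Values normalized against DMSO and 0.29 uM artemisinin controls, with plate-stack correction.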

[3] = target: Atrial natriuretic peptide receptor 1 (Homo sapiens) (UniProt P16066); assay: Natriuretic polypeptide receptor (hNpr1) antagonism - Pilot CMLD screen (AID 1347052; calls by dose curve;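 further: HEK293 cells with hNpr1 stimulated by hNppA peptide at 0.1 nM; cGMP level read as GloSensor luciferase luminescence after agonist stimulation; series mostly up to about 9.2 µM; on the % scale 0 is the no-effect control and ±100 the full control effect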)
[4] = qHTS for Inhibitors of Plasmodium falciparum (7G8) proliferation (AID 504316); further: nearly all actives have a fitted effect of over 65% in size; further: potency means the concentration at half of the fitted maximal effect;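 on activity change, negative = inhibition: series mostly up to about 6.7 µM; 0% = DMSO vehicle and -100% = 0.29 µM artemisinin full kill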
Method in brief: as §1

[5] = qHTS for Inhibitors of Plasmodium falciparum (HB3) proliferation (AID 504318); further: nearly all actives have a fitted effect of over 60% in size; further: potency means the concentration at half of the fitted maximal effect;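 on activity change, negative = inhibition: 0% = DMSO vehicle and -100% = artemisinin control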
Method in brief: as §1

[6] = qHTS for Inhibitors of Plasmodium falciparum (CP250) proliferation (AID 504320);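 further: plate controls were DMSO vehicle for no effect and 0.29 µM artemisinin control for full effect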
Method in brief: as §1

[7] = target: Tyrosyl-DNA phosphodiesterase 1 (Homo sapiens) (UniProt Q9NUW8); assay: Confirmation Assay for Inhibitors of Tyrosyl-DNA Phosphodiesterase (TDP1) (AID 489007); settings: recombinant human TDP1 enzymatic activity, dose-response; further: potency means the concentration at half of the fitted maximal effect; nearly all actives have a fitted effect of over 40% in size
Method in brief: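 AlphaScreen read-out: streptavidin donor and anti-FITC acceptor beads (10 ug/ml) bind intact substrate, so Tdp1 removal of tyrosine-FITC lowers signal. Enzyme 1 nM, substrate 15 nM, 5 min reaction at room temperature after 15 min compound preincubation.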

[8] = target: Vitamin D3 receptor (Homo sapiens) (UniProt P11473); assay: qHTS for Inhibitors of the vitamin D receptor (VDR): Hit Validation in Primary Screen (AID 602199); settings: VDR-coactivator inhibition assay, qHTS confirmation; further: potency means the concentration at half of the fitted maximal effect
Method in brief: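 With 800 nM VDR and 5 uM LG19078 agonist present, compounds were incubated 2 h at ambient temperature with Alexa 647-labelled SRC2-3. Displacement was read as polarization at 620/688 nm.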

[9] = target: Rap guanine nucleotide exchange factor 3 (Homo sapiens) (UniProt O95398); assay: Confirmatory qHTS for antagonist of cAMP-regulated guanine nucleotide exchange factor 3 (EPAC1) (AID 1645880);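 further: plate controls were DMSO only for no effect and full effect of the ATA control for full effect; nearly all actives have a fitted effect of over 55% in size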
Method in brief: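 Released BODIPY-GDP fluoresces less than Rap1-bound BODIPY-GDP; the signal is followed at 480/540 nm at 5-min intervals over 30 min, after 5 min at room temperature. Reactions contain 100 nM EPAC1, 250 nM RAP1B-BODIPY-GDP and 50 uM GDP; results are normalized to ATA and DMSO.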

[10] = target: Rap guanine nucleotide exchange factor 3 (Homo sapiens) (UniProt O95398); assay: Confirmatory qHTS for agonist of cAMP-regulated guanine nucleotide exchange factor 3 (EPAC1) (AID 1645881);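 further: EPAC1 catalysed release of BODIPY-GDP from Rap1B seen as fluorescence loss; 100% = effect of cAMP agonist control; nearly all actives have a fitted effect of over 75% in size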
[11] = target: Rap guanine nucleotide exchange factor 4 (Homo sapiens) (UniProt Q8WZA2); assay: Confirmatory qHTS for agonist of cAMP-regulated guanine nucleotide exchange factor 4 (EPAC2) (AID 1645884);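 further: nucleotide exchange releases bodipy-GDP from Rap1 and this lowers its fluorescence; on the % scale 0 is the no-effect control and ±100 the full control effect; nearly all actives have a fitted effect of over 65% in size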
[12] = target: Rap guanine nucleotide exchange factor 4 (Homo sapiens) (UniProt Q8WZA2); assay: Confirmatory qHTS for antagonist of cAMP-regulated guanine nucleotide exchange factor 4 (EPAC2) (AID 1645885); further: on the % scale 0 is the no-effect control and ±100 the full control effect; nearly all actives have a fitted effect of over 25% in size
[13] = target: Rap guanine nucleotide exchange factor 3 (Homo sapiens) (UniProt O95398); assay: Counterscreen qHTS for antagonist of cAMP-regulated guanine nucleotide exchange factor 3 (EPAC1) (AID 1645888); further: % of control where 0% means no effect
Method in brief: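 Rap1B-BODIPY-GDP 250 nM + GDP 50 uM; cpds 7-pt, final 9.74 nM–152 uM (activator mode) or from 7.32 nM upwards (inhibitor mode); RT; FI 480/540 nm at 5 and 30 min, then ± cAMP, reread.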

Sequence of Atrial natriuretic peptide receptor 1 (Homo sapiens) (P16066 whole entry, looked up): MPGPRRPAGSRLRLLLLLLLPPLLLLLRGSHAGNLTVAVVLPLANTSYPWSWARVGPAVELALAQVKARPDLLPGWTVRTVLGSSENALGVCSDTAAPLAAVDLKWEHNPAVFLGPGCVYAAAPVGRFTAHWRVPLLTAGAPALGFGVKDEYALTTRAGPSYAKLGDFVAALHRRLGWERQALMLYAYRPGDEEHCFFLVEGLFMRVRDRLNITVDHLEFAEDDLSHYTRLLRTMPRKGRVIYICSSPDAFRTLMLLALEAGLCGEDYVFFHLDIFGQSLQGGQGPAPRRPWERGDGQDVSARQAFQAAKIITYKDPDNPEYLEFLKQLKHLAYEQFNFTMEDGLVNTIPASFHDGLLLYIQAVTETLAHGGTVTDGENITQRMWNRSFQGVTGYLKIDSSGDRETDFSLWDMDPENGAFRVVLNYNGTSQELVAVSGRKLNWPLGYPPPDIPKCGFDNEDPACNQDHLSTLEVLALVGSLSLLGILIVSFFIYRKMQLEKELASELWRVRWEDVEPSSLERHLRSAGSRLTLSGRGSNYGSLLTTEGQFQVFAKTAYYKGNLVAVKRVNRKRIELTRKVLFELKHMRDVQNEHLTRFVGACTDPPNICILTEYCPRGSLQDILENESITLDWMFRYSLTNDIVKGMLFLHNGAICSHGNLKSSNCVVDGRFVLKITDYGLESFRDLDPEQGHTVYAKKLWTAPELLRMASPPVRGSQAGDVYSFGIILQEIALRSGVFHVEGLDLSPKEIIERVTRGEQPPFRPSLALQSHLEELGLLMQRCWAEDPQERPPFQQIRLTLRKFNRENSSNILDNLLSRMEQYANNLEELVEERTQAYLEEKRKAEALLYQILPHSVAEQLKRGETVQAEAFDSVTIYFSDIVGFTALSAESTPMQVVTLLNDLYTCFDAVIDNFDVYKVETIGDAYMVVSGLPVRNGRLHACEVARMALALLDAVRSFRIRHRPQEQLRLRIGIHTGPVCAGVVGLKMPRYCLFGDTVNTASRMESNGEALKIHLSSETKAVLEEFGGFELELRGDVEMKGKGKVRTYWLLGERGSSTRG
Sequence of Rap guanine nucleotide exchange factor 3 (Homo sapiens) (O95398 whole entry, looked up): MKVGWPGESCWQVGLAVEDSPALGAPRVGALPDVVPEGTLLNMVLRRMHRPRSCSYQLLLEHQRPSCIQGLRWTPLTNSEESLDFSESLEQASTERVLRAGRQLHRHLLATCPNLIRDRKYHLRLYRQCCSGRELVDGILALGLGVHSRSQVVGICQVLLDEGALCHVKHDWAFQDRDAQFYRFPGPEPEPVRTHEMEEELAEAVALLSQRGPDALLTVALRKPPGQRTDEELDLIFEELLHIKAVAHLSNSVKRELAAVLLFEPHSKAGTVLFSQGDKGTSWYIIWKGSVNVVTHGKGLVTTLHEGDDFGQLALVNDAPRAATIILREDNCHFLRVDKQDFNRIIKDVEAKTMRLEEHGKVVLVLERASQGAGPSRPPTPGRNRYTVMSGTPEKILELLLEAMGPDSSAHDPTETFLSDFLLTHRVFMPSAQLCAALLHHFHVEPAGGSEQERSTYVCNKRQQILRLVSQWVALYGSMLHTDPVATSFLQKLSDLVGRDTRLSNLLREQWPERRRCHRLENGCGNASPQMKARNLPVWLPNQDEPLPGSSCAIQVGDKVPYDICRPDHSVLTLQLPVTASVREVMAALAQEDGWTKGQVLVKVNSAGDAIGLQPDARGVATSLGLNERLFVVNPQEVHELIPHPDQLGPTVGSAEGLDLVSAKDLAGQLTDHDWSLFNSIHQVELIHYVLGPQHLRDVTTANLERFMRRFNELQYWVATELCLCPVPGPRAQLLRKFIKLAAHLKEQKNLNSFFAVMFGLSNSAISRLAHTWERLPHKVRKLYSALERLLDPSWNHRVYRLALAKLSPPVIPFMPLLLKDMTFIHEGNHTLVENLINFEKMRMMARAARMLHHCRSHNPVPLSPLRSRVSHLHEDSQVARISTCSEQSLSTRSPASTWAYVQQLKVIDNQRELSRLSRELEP
Sequence of Rap guanine nucleotide exchange factor 4 (Homo sapiens) (Q8WZA2 whole entry, looked up): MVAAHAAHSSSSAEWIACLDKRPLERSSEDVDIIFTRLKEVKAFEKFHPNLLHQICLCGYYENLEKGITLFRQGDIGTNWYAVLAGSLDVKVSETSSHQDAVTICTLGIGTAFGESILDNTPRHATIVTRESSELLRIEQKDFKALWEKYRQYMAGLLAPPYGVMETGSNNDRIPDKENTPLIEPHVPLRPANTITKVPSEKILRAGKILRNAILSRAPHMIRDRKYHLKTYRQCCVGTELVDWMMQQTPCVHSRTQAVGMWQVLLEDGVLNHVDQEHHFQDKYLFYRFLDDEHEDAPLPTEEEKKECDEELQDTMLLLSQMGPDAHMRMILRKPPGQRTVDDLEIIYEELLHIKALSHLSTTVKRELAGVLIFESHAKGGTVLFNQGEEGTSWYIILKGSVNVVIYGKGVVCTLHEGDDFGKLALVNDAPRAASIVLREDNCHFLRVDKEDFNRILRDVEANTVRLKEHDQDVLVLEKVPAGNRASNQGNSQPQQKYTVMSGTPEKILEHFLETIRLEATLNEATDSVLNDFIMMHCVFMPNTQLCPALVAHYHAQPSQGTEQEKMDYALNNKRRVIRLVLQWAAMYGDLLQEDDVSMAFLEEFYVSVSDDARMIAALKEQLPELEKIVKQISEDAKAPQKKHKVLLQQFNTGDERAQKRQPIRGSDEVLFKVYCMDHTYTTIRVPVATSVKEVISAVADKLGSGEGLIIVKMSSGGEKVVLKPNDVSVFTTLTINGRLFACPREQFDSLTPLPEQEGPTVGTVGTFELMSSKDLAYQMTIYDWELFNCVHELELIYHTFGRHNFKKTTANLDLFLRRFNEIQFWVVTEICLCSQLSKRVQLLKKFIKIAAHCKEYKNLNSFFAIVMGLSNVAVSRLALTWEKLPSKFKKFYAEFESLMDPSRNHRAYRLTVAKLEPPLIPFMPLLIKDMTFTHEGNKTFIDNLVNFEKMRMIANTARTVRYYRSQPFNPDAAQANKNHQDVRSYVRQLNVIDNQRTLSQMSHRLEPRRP
Sequence of Tyrosyl-DNA phosphodiesterase 1 (Homo sapiens) (Q9NUW8 whole entry, looked up): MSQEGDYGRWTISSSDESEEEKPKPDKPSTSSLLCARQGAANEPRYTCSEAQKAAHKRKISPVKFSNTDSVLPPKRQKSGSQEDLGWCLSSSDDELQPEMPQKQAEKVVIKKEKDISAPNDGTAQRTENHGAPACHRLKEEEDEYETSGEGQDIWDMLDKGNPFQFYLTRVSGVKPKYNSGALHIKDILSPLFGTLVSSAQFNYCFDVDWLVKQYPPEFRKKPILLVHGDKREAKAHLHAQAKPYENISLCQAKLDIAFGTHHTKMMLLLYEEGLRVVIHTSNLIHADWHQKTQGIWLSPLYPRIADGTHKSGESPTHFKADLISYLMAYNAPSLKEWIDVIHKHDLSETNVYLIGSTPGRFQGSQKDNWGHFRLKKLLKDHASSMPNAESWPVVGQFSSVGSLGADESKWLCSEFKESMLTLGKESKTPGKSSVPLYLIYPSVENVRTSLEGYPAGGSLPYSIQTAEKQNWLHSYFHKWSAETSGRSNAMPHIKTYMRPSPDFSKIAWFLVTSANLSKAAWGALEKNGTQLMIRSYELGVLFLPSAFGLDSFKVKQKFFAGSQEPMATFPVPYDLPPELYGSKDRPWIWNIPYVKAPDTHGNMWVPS
Sequence of Vitamin D3 receptor (Homo sapiens) (P11473 whole entry, looked up): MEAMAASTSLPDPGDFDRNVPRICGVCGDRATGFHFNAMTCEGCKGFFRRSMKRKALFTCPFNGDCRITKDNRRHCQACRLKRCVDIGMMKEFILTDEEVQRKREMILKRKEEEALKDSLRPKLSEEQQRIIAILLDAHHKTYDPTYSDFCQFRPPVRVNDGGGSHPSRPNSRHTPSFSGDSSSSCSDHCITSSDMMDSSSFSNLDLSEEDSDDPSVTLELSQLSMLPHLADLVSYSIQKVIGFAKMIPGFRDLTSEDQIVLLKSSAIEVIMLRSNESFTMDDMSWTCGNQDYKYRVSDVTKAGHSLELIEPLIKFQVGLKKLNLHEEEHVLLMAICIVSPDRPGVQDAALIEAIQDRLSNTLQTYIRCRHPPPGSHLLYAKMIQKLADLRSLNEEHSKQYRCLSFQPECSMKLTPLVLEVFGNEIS

CC(=O)OC[C@H]1O[C@H](CCON=C(C)CCN2CCCc3nc(C)c(C)cc32)C=C[C@H]1OC(C)=O
inactive: Potency [1] | Potency [2] | Potency [3]

CCCCc1cc2c(cn1)=C(OC(=O)c1cccs1)C(C)(OC(=O)CC)C(=O)C=2 (centres undefined)
active: Potency [1] 1.89 µM | Potency [2] 1.69 µM | Potency [4] 1.69 µM | Potency [5] 1.9 µM
inactive: activity, negative = inhibition [1] 1.64% [at 1.12 µM] | Potency [6] | Potency [3]

CCOC(=O)C1=NO[C@@]2(C=C(Br)C(=O)[C@H]3O[C@H]32)C1
active: Potency [7] 11.2 µM | Potency [8] 12.6 µM
inactive: Potency [6] | Potency [3]

COC(=O)[C@H](Cc1ccccc1)NC(=O)O[C@@H]1C(=O)c2cc(Br)ccc2O[C@H]1c1ccc2c(c1)OCO2
inactive: Potency [1] | Potency [2] | Potency [4] | Potency [3]

CCCCc1cc2c(cn1)C(=O)C(C)(OC(C)=O)C(=O)C2 (centres undefined)
inactive: activity, negative = inhibition [1] -3.91% [at 1.12 µM] | Potency [5] | Potency [6] | Potency [3]
active: Potency [1] 1.69 µM | Potency [2] 1.69 µM | Potency [4] 2.13 µM and 1.69 µM

COC(=O)C1=C(C)N(Cc2ccccc2)C(=NCc2cc(OC)c(OC)c(OC)c2)NC1c1cccc(F)c1 (centres undefined)
inactive: Potency [3]
active: Potency [1] 1.19 µM

CCOC(=O)[C@@]1([C@@H](NC(=O)OC)c2ccco2)CCCC1=O
inactive: Potency [1] | Potency [3]

COC(=O)CCC(=O)OC1(C)C(=O)C=C2C=C(C3CC3)N(CCCOC(C)C)C=C2C1=O (centres undefined)
inactive: activity, negative = inhibition [1] -1.07% [at 1.12 µM] | Potency [5] | Potency [6] | Potency [3] | Potency [9] | outcome [10] | outcome [11] | Potency [12] | outcome [13]

C[C@@H]1CC[C@H]2C(=O)O[C@@H](COc3ccc(C(C)(C)C)cc3)CN2[C@H]1c1ccc(Br)cc1
inactive: Potency [1] | Potency [2] | Potency [3]

COc1cccc([C@@H]2Oc3ccc(Br)cc3C(=O)[C@@H]2OC(=O)N[C@H]2CCCc3ccccc32)c1
inactive: Potency [1] | Potency [2] | Potency [4] | Potency [3]

COc1ccc(-c2nc(-c3ccccc3)c(NC(C)C)o2)cc1
active: Potency [1] 1.69 µM | Potency [2] 1.51 µM | Potency [4] 1.51 µM
inactive: Potency [3]

CCCCC1=CC2=CC(=O)C(C)(OC(=O)CCc3ccccc3)C(=O)C2=CO1 (centres undefined)
inactive: Potency [1] | Potency [2] | Potency [4] | Potency [5] | Potency [6] | Potency [3] | outcome [10] | activation [11] 0% [at 17.1 µM] | activity change, negative = inhibition [12] 20.8% [at 12.7 µM] | activity change, negative = inhibition [13] 1.91% [at 30.8 µM]

C=CCOC(=O)C(C(C)=O)[C@@H](NC(=O)OC)c1cccc(F)c1 (some centres undefined)
inactive: Potency [1] | Potency [2] | Potency [4] | Potency [5] | Potency [3]

COc1ccc(-c2nc3c(c4c2C[C@H](c2ccccc2)OC4)CN(S(=O)(=O)c2ccc(NC(C)=O)cc2)CC3)c(C)c1
inactive: activity, negative = inhibition [1] -0.765% [at 1.12 µM] | Potency [2] | Potency [3]

COC(=O)C1=C(C(=O)OC)[C@@H]2N(C)c3ccccc3[C@@]23C[C@@H](CO)N(C(=O)NC2CCCCC2)C3=N1
inactive: Potency [1] | Potency [3]

FC(F)(F)c1ccc(-c2nc(-c3ccccc3)oc2NCc2ccccc2)cc1
inactive: Potency [3]

C=CCOC(=O)N[C@H](c1ccc(-c2ccccc2)cc1)[C@H](C)C=CCC(=O)OC
inactive: Potency [1] | Potency [2] | Potency [3]

CCN(CC)CCCN=C1NC(c2cccc(F)c2)C(C(=O)OC)=C(C)N1Cc1ccccc1 (centres undefined)
inactive: Potency [1] | Potency [2] | Potency [3]

COC(=O)NC(c1ccccc1)c1c[nH]c2ccccc12 (centres undefined)
inactive: Potency [1] | Potency [2] | Potency [4] | Potency [3]

COCOc1ccc(Br)cc1C(=O)C=Cc1ccc2c(c1)OCO2
inactive: Potency [3]

C=CCNC(=O)[C@H]1C=C(OC)C(=O)C[C@H]2c3ccccc3C[C@]12C
inactive: Potency [1] | Potency [2] | Potency [4] | Potency [3]

COCCN1C(=O)CC[C@@]23C1=NC(C(=O)OC)=C(C(=O)OC)[C@@H]2N(Cc1ccccc1)c1ccccc13
inactive: Potency [1] | Potency [2] | Potency [4] | Potency [3]

C[C@H]1[C@@H]2O[C@H]2CCO[C@H]1c1cccc(Br)c1
inactive: Potency [1] | Potency [2] | Potency [4] | Potency [5] | Potency [3]

CCOC(=O)CN1C(=O)N[C@@H](c2cccc(C(F)(F)F)c2)[C@H](C(C)=O)[C@H]1C
inactive: Potency [1] | Potency [2] | Potency [4] | Potency [5] | Potency [3]

C=C(C)CCCN1C=C(C(C)=O)C(c2ccccc2)NC1=O (centres undefined)
inactive: Potency [1] | Potency [2] | Potency [4] | Potency [5] | Potency [3]

COC(=O)C1=C[C@@H]([C@@H](C)[C@H](OC)c2ccccc2Br)[C@@H]2OCC[C@H]12
inactive: Potency [1] | Potency [2] | Potency [4] | Potency [5] | Potency [3]

C=CCOC(=O)N[C@H](C(C(=O)OC)=C(C)NCc1ccccc1)c1cccc(OC)c1
inactive: Potency [1] | Potency [2] | Potency [4] | Potency [5] | Potency [3]

COC[C@H]1O[C@@H](c2c(OC)cc(OC)cc2OC)[C@H](OC)[C@@H](OC)[C@H]1OC
inactive: Potency [1] | Potency [2] | Potency [4] | Potency [5] | Potency [3]
